According to the supplement of paper PMC4022240:
± gives the standard deviation.

Experiments:
Experiment in all cases: peptide microarray binding signal (635 nm), min-max normalized on array (fraction of array maximum); higher = stronger binding
Conditions in all cases: peptide region: H2A 1-13
[1] = target: T1, HaloTag-ATRX ADD domain (163-292)
T1 chain: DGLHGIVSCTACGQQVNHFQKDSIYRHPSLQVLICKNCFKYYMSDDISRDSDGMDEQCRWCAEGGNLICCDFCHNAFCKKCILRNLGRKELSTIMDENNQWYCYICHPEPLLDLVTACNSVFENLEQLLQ
Method: (§1)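 Histone 13-mer peptides were synthesized as cellulose conjugates with a C-terminal 20-atom PEG linker and printed in triplicate on nitrocellulose. The sequence given is the unmodified backbone; PTMs (Kme1/2/3, Kac, Sph/Tph, Rme/Rme2a/Rme2s, Rcit) are listed in the label and the 'peptide modifications' condition. Slides were probed at 4 °C for 1 h with biotin-labelled (HQ)5-HaloTag reader fusions (ATRX-ADD, ING2-PHD) then streptavidin-Alexa647, or with rabbit histone antibodies then anti-rabbit Alexa647. The mean 635 nm signal of the triplicate spots was scaled 0-1 between the lowest and highest values on each array.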

[2] = target: HaloTag-ING2 PHD (mouse Ing2 200-280)
Method: as §1

[3] = target: anti-H3K4me3 antibody ab8580
Method: as §1

[4] = target: anti-H3K9me3 antibody ab8898
Method: as §1

[5] = peptide modifications: H2AS1ph H2AK5ac H2AK9ac, binder concentration: 1:2,000 dilution
[6] = peptide modifications: H2AS1ph H2AK5ac H2AK9ac, binder concentration: 1:10,000 dilution
[7] = peptide modifications: H2AR3me1, binder concentration: 1:2,000 dilution
[8] = peptide modifications: H2AR3me1, binder concentration: 1:10,000 dilution
[9] = peptide modifications: H2AR3cit H2AK5ac, binder concentration: 1:2,000 dilution
[10] = peptide modifications: H2AR3cit H2AK5ac, binder concentration: 1:10,000 dilution
[11] = peptide modifications: H2AR3me1 H2AK5ac, binder concentration: 1:2,000 dilution
[12] = peptide modifications: H2AR3me1 H2AK5ac, binder concentration: 1:10,000 dilution
[13] = peptide modifications: H2AR3me2a H2AK5ac, binder concentration: 1:2,000 dilution
[14] = peptide modifications: H2AR3me2a H2AK5ac, binder concentration: 1:10,000 dilution
[15] = peptide modifications: H2AS1ph H2AR3me2s, binder concentration: 1:2,000 dilution
[16] = peptide modifications: H2AS1ph H2AR3me2s, binder concentration: 1:10,000 dilution
[17] = peptide modifications: H2AK5ac, binder concentration: 1:2,000 dilution
[18] = peptide modifications: H2AK5ac, binder concentration: 1:10,000 dilution
[19] = peptide modifications: H2AR3me2s H2AK5ac, binder concentration: 1:2,000 dilution
[20] = peptide modifications: H2AR3me2s H2AK5ac, binder concentration: 1:10,000 dilution
[21] = peptide modifications: H2AR3me2s, binder concentration: 1:2,000 dilution
[22] = peptide modifications: H2AR3me2s, binder concentration: 1:10,000 dilution
[23] = peptide modifications: H2AS1ph H2AR3me1, binder concentration: 1:2,000 dilution
[24] = peptide modifications: H2AS1ph H2AR3me1, binder concentration: 1:10,000 dilution

With SGRGKQGGKARAK [H2A 1-13 Sph G R G Kac Q G G Kac A R A K] the “peptide microarray binding signal” value ([1]; peptide modifications: H2AS1ph H2AK5ac H2AK9ac, binder concentration: 50 nM) was 0.00408 ± 0.00018, the “peptide microarray binding signal” value ([1]; peptide modifications: H2AS1ph H2AK5ac H2AK9ac, binder concentration: 500 nM) was 0.00738 ± 0.00011 and the “peptide microarray binding signal” value ([2]; peptide modifications: H2AS1ph H2AK5ac H2AK9ac, binder concentration: 10 nM) was 0.00257 ± 5e-05. For the same binder, the “peptide microarray binding signal” value ([2]; peptide modifications: H2AS1ph H2AK5ac H2AK9ac, binder concentration: 100 nM) was 0.00687 ± 0.00064, the “peptide microarray binding signal” value [3, 5] was 0.000321 ± 6.7e-06 and the “peptide microarray binding signal” value [3, 6] was 0.000399. For the same binder, the “peptide microarray binding signal” value [4, 5] was 0.000272 ± 4.9e-06 and the “peptide microarray binding signal” value [4, 6] was 0.000577 ± 6.2e-06.

SGRGKQGGKARAK [H2A 1-13 S G Rme G K Q G G K A R A K] was tested, and the “peptide microarray binding signal” value ([1]; peptide modifications: H2AR3me1, binder concentration: 50 nM) was 0.00254 ± 4.9e-05, the “peptide microarray binding signal” value ([1]; peptide modifications: H2AR3me1, binder concentration: 500 nM) was 0.005096 ± 3.3e-05 and the “peptide microarray binding signal” value ([2]; peptide modifications: H2AR3me1, binder concentration: 10 nM) was 0.00286 ± 0.00013. For the same binder, the “peptide microarray binding signal” value ([2]; peptide modifications: H2AR3me1, binder concentration: 100 nM) was 0.004039 ± 3.4e-05, the “peptide microarray binding signal” value [3, 7] was 0.000491 ± 9.7e-06 and the “peptide microarray binding signal” value [3, 8] was 0.000514 ± 5.5e-06. For the same binder, the “peptide microarray binding signal” value [4, 7] was 0.000181 and the “peptide microarray binding signal” value [4, 8] was 0.000404 ± 8.8e-06.

With SGRGKQGGKARAK [H2A 1-13 S G Rcit G Kac Q G G K A R A K] the “peptide microarray binding signal” value ([1]; peptide modifications: H2AR3cit H2AK5ac, binder concentration: 50 nM) was 0.00389 ± 0.00015, the “peptide microarray binding signal” value ([1]; peptide modifications: H2AR3cit H2AK5ac, binder concentration: 500 nM) was 0.00481 ± 0.00026 and the “peptide microarray binding signal” value ([2]; peptide modifications: H2AR3cit H2AK5ac, binder concentration: 10 nM) was 0.00519 ± 0.00013. The “peptide microarray binding signal” value ([2]; peptide modifications: H2AR3cit H2AK5ac, binder concentration: 100 nM) was 0.00567 ± 0.00026, the “peptide microarray binding signal” value [3, 9] was 0.001 ± 3.7e-05 and the “peptide microarray binding signal” value [3, 10] was 0.0016. For the same binder, the “peptide microarray binding signal” value [4, 9] was 0.000634 ± 9.9e-06 and the “peptide microarray binding signal” value [4, 10] was 0.0015 ± 4.4e-05.

For SGRGKQGGKARAK [H2A 1-13 S G Rme G Kac Q G G K A R A K], the “peptide microarray binding signal” value ([1]; peptide modifications: H2AR3me1 H2AK5ac, binder concentration: 50 nM) was 0.00467 ± 0.00064, the “peptide microarray binding signal” value ([1]; peptide modifications: H2AR3me1 H2AK5ac, binder concentration: 500 nM) was 0.00424 ± 0.00012 and the “peptide microarray binding signal” value ([2]; peptide modifications: H2AR3me1 H2AK5ac, binder concentration: 10 nM) was 0.002507 ± 1.4e-05. The “peptide microarray binding signal” value ([2]; peptide modifications: H2AR3me1 H2AK5ac, binder concentration: 100 nM) was 0.00305 ± 0.00059, the “peptide microarray binding signal” value [3, 11] was 0.000434 ± 2.9e-05 and the “peptide microarray binding signal” value [3, 12] was 0.000571. For the same binder, the “peptide microarray binding signal” value [4, 11] was 0.000242 ± 6.7e-06 and the “peptide microarray binding signal” value [4, 12] was 0.000634.

For SGRGKQGGKARAK [H2A 1-13 S G Rme2a G Kac Q G G K A R A K], the “peptide microarray binding signal” value ([1]; peptide modifications: H2AR3me2a H2AK5ac, binder concentration: 50 nM) was 0.00354 ± 0.00011, the “peptide microarray binding signal” value ([1]; peptide modifications: H2AR3me2a H2AK5ac, binder concentration: 500 nM) was 0.00657 ± 0.00029 and the “peptide microarray binding signal” value ([2]; peptide modifications: H2AR3me2a H2AK5ac, binder concentration: 10 nM) was 0.00352 ± 5e-05. The “peptide microarray binding signal” value ([2]; peptide modifications: H2AR3me2a H2AK5ac, binder concentration: 100 nM) was 0.00454 ± 0.00022, the “peptide microarray binding signal” value [3, 13] was 0.0005474 ± 5.3e-06 and the “peptide microarray binding signal” value [3, 14] was 0.00137 ± 1.3e-05. For the same binder, the “peptide microarray binding signal” value [4, 13] was 0.000468 ± 9e-06 and the “peptide microarray binding signal” value [4, 14] was 0.00104 ± 1.1e-05.

With SGRGKQGGKARAK [H2A 1-13 Sph G Rme2s G K Q G G K A R A K] the “peptide microarray binding signal” value ([1]; peptide modifications: H2AS1ph H2AR3me2s, binder concentration: 50 nM) was 0.00357 ± 5.8e-05, the “peptide microarray binding signal” value ([1]; peptide modifications: H2AS1ph H2AR3me2s, binder concentration: 500 nM) was 0.00752 ± 0.00025 and the “peptide microarray binding signal” value ([2]; peptide modifications: H2AS1ph H2AR3me2s, binder concentration: 10 nM) was 0.00257 ± 5e-05. The “peptide microarray binding signal” value ([2]; peptide modifications: H2AS1ph H2AR3me2s, binder concentration: 100 nM) was 0.00482 ± 0.0003, the “peptide microarray binding signal” value [3, 15] was 0.000378 ± 3.9e-06 and the “peptide microarray binding signal” value [3, 16] was 0.000571. For the same binder, the “peptide microarray binding signal” value [4, 15] was 0.000317 ± 9.6e-06 and the “peptide microarray binding signal” value [4, 16] was 0.000577 ± 6.2e-06.

With SGRGKQGGKARAK [H2A 1-13 S G R G Kac Q G G K A R A K] the “peptide microarray binding signal” value ([1]; peptide modifications: H2AK5ac, binder concentration: 50 nM) was 0.00288 ± 4.3e-05, the “peptide microarray binding signal” value ([1]; peptide modifications: H2AK5ac, binder concentration: 500 nM) was 0.0061 ± 0.00049 and the “peptide microarray binding signal” value ([2]; peptide modifications: H2AK5ac, binder concentration: 10 nM) was 0.00239 ± 2.4e-05. For the same binder, the “peptide microarray binding signal” value ([2]; peptide modifications: H2AK5ac, binder concentration: 100 nM) was 0.005528 ± 4.3e-05, the “peptide microarray binding signal” value [3, 17] was 0.000378 ± 1e-05 and the “peptide microarray binding signal” value [3, 18] was 0.000399. The “peptide microarray binding signal” value [4, 17] was 0.000227 ± 4.1e-06 and the “peptide microarray binding signal” value [4, 18] was 0.000577 ± 6.2e-06.

With SGRGKQGGKARAK [H2A 1-13 S G Rme2s G Kac Q G G K A R A K] the “peptide microarray binding signal” value ([1]; peptide modifications: H2AR3me2s H2AK5ac, binder concentration: 50 nM) was 0.00458 ± 0.00026, the “peptide microarray binding signal” value ([1]; peptide modifications: H2AR3me2s H2AK5ac, binder concentration: 500 nM) was 0.00562 ± 0.00037 and the “peptide microarray binding signal” value ([2]; peptide modifications: H2AR3me2s H2AK5ac, binder concentration: 10 nM) was 0.00603 ± 0.00016. For the same binder, the “peptide microarray binding signal” value ([2]; peptide modifications: H2AR3me2s H2AK5ac, binder concentration: 100 nM) was 0.00461 ± 7.6e-05, the “peptide microarray binding signal” value [3, 19] was 0.000736 and the “peptide microarray binding signal” value [3, 20] was 0.0012 ± 1.2e-05. For the same binder, the “peptide microarray binding signal” value [4, 19] was 0.000589 ± 9.4e-06 and the “peptide microarray binding signal” value [4, 20] was 0.00179 ± 6.1e-05.

In the case of SGRGKQGGKARAK [H2A 1-13 S G Rme2s G K Q G G K A R A K], the “peptide microarray binding signal” value ([1]; peptide modifications: H2AR3me2s, binder concentration: 50 nM) is reported as 0.00696 ± 0.0016, the “peptide microarray binding signal” value ([1]; peptide modifications: H2AR3me2s, binder concentration: 500 nM) is reported as 0.0101 ± 0.00014 and the “peptide microarray binding signal” value ([2]; peptide modifications: H2AR3me2s, binder concentration: 10 nM) is reported as 0.00519 ± 0.00018. The “peptide microarray binding signal” value ([2]; peptide modifications: H2AR3me2s, binder concentration: 100 nM) was 0.00893 ± 0.00025, the “peptide microarray binding signal” value [3, 21] was 0.00108 ± 4.1e-05 and the “peptide microarray binding signal” value [3, 22] was 0.00183 ± 9.6e-05. The “peptide microarray binding signal” value [4, 21] was 0.000755 ± 7.7e-05 and the “peptide microarray binding signal” value [4, 22] was 0.000923 ± 2.5e-05.

For SGRGKQGGKARAK [H2A 1-13 Sph G Rme G K Q G G K A R A K], the “peptide microarray binding signal” value ([1]; peptide modifications: H2AS1ph H2AR3me1, binder concentration: 50 nM) was 0.0036 ± 0.00033, the “peptide microarray binding signal” value ([1]; peptide modifications: H2AS1ph H2AR3me1, binder concentration: 500 nM) was 0.00495 ± 6.5e-05 and the “peptide microarray binding signal” value ([2]; peptide modifications: H2AS1ph H2AR3me1, binder concentration: 10 nM) was 0.00346 ± 0.00011. For the same binder, the “peptide microarray binding signal” value ([2]; peptide modifications: H2AS1ph H2AR3me1, binder concentration: 100 nM) was 0.00446 ± 0.00061, the “peptide microarray binding signal” value [3, 23] was 0.000566 ± 1.9e-05 and the “peptide microarray binding signal” value [3, 24] was 0.000799 ± 8.3e-06. For the same binder, the “peptide microarray binding signal” value [4, 23] was 0.000287 ± 2.9e-06 and the “peptide microarray binding signal” value [4, 24] was 0.000807 ± 1.5e-05.
